Experimental data reported in the supplement of paper PMC10849652.
The full data set covers some 8,800 targets. This sample favours those with a hit. About 0.5% of all pairs of compound and target were hits.

What was measured:
Assay in all cases: log2 fold change, soluble protein after heating vs DMSO (PISA); higher = thermal stabilisation; K562 lysate, 10 uM; active = over 0.2 and 3.5 SD of the protein, either way, in both replicates (recomputed)
vemurafenib = compound: CCCS(=O)(=O)Nc1ccc(F)c(C(=O)c2c[nH]c3ncc(-c4ccc(Cl)cc4)cc23)c1F [vemurafenib]
Procedure, shortened: (§1)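 Following dounce homogenisation of K562 pellets in PBS pH 7.4 with 1 mM MgCl2, crude extract at 1 mg/mL protein was incubated for 30 min with 10 μM compound. Aliquots were then heated for 3 min over 48°C-58°C and pooled, NP-40 was added to 0.5% at 4°C, and soluble protein was recovered as the supernatant at 21,000xg for 90 min. Channel-sum-equalised TMTpro 16plex LC-MS/MS quantified this protein. Each value, from duplicates, is a log-two fold change in thermal stability relative to solvent controls.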

[1] = compound: CCCS(=O)(=O)Nc1ccc(F)c(C(=O)c2c[nH]c3ncc(Cl)cc23)c1F
Procedure, shortened: as §1

barasertib = compound: CCN(CCCOc1ccc2c(Nc3cc(CC(=O)Nc4cccc(F)c4)[nH]n3)ncnc2c1)CCOP(=O)(O)O [barasertib]
Procedure, shortened: as §1

[2] = compound: CC[C@@H]1C(=O)N(C)c2cnc(Nc3ccc(C(=O)NC4CCN(C)CC4)cc3OC)nc2N1C1CCCC1
Procedure, shortened: as §1

volasertib = compound: CC[C@@H]1C(=O)N(C)c2cnc(Nc3ccc(C(=O)N[C@H]4CC[C@H](N5CCN(CC6CC6)CC5)CC4)cc3OC)nc2N1C(C)C [volasertib]
Procedure, shortened: as §1

[3] = compound: CCn1c(C(=O)N(C2CC2)C2CC2)cc2c3c(ncn3C)c(Nc3cc(C)n(C)n3)nc21
Procedure, shortened: as §1

saracatinib = compound: CN1CCN(CCOc2cc(OC3CCOCC3)c3c(Nc4c(Cl)ccc5c4OCO5)ncnc3c2)CC1 [saracatinib]
Procedure, shortened: as §1

sotrastaurin = compound: CN1CCN(c2nc(C3=C(c4c[nH]c5ccccc45)C(=O)NC3=O)c3ccccc3n2)CC1 [sotrastaurin]
Procedure, shortened: as §1

[4] = compound: CCn1cc(-c2ccnc3[nH]c(-c4cccc(CN(C)C)c4)cc23)c(-c2ccc(NC(=O)N(C)C)cc2)n1
Procedure, shortened: as §1

[5] = compound: CN1CCC(CNc2ccc3ncc(-c4cccc(OC(F)(F)F)c4)n3n2)CC1
Procedure, shortened: as §1

Measured: log2 fold change

CNIH4 (UniProt Q9P003)
Chain of UniProt Q9P003 (Q9P003 whole entry, looked up): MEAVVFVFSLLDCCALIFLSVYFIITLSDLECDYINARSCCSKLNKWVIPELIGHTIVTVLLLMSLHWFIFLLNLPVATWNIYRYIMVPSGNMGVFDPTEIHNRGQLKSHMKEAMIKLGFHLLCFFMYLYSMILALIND
inactive: vemurafenib 0.217 | [1] 0.064 | barasertib 0.585 | [2] 0.051 | volasertib -0.077 | [3] -0.19 | saracatinib 0.021 | sotrastaurin 0.066

CTPS1 (UniProt P17812)
Chain of UniProt P17812 (P17812 whole entry, looked up): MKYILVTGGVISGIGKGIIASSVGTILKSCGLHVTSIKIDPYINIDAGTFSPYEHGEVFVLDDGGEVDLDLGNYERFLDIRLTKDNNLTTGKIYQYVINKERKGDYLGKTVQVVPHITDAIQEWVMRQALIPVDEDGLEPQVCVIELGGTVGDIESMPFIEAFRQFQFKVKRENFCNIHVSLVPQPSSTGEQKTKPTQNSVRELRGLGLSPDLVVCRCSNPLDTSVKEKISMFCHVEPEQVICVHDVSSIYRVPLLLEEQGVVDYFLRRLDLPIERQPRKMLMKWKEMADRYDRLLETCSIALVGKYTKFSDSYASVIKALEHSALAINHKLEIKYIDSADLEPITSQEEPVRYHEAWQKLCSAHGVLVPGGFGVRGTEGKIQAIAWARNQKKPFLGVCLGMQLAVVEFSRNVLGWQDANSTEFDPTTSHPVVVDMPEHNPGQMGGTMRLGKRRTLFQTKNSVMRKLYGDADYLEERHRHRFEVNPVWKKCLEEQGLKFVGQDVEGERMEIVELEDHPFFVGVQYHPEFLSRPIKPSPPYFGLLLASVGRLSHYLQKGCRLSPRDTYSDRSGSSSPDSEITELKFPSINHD
inactive: vemurafenib -0.008 | [1] 0.016 | barasertib -0.024 | [2] -0.065 | volasertib -0.04 | [3] 0.026 | [4] -0.041 | [5] -0.011 | saracatinib 0.007 | sotrastaurin 0.021

CSNK2B (UniProt P67870)
Chain of UniProt P67870 (P67870 whole entry, looked up): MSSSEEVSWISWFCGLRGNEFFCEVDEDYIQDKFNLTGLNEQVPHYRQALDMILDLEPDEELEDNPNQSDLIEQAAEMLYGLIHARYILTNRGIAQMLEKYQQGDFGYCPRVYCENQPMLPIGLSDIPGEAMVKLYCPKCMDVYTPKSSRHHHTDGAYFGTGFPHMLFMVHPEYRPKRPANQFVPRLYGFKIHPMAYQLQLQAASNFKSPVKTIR
inactive: vemurafenib -0.042 | [1] 0.03 | barasertib -0.032 | [2] -0.007 | volasertib -0.038 | [3] 0.015 | [4] 0.01 | [5] 0.124 | saracatinib -0.066 | sotrastaurin -0.029

DENND1B (UniProt Q6P3S1)
Chain of UniProt Q6P3S1 (Q6P3S1 whole entry, looked up): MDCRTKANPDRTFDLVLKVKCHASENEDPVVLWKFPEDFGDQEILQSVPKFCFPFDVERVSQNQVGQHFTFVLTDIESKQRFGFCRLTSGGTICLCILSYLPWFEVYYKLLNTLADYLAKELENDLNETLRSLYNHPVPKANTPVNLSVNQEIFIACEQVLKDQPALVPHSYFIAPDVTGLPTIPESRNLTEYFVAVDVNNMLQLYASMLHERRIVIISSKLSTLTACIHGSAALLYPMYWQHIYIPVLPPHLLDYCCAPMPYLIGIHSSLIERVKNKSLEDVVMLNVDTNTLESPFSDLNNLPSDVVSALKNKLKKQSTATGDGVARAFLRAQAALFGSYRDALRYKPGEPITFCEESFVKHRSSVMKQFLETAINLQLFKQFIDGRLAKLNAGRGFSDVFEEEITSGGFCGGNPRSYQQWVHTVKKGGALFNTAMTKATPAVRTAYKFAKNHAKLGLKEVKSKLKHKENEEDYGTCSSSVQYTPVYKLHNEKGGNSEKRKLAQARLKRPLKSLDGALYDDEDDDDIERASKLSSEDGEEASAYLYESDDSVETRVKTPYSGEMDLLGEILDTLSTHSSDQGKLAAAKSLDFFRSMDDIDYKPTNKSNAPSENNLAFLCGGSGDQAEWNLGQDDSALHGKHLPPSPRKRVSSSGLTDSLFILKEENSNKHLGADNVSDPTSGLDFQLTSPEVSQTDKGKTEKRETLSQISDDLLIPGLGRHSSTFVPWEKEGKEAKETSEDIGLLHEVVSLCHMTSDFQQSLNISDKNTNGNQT
inactive: vemurafenib 0.128 | [1] -0.036 | barasertib 0.01 | volasertib -0.05 | [3] -0.134 | [4] 0.022 | [5] -0.024 | saracatinib -0.018 | sotrastaurin 0.04
